Results filed as inconclusive are left out. Calls of active or inactive are those of the source. The call rests on the fitted dose curve; in most records, active means well fitted cell-killing curve with a large enough effect; inconclusive means small, poorly fitted or top-dose-only effect, or effect the other way; inactive means no such curve, though single readings can be large or run the other way.

31 molecules from PubChem BioAssay (NCATS) can be followed below.
Further: nearly all actives have a fitted effect of over 35% in size.
Potency means the concentration at half of the fitted maximal effect.

The nature of the first assay: Quantitative High-Throughput drug screen in 47 multiple myeloma cell lines against the NCATS MIPE library collection: LP1_DSMZ cell viability assay (AID 1918982). As to conditions: LP1 myeloma viability, CellTiter-Glo ATP luminescence, 48 h; series mostly up to 45.8 µM. In a few lines: (§1)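 Plated at 500 cells per well, myeloma lines received MIPE 4.0 compounds by pin tool. Following 48 h culture at 37 °C, CellTiter-Glo luminescence gave viability relative to DMSO and media-only controls.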
(In general: Cellular ATP, detected with luciferase, serves as a proxy for viable cell number.)
As for `C[C@H](NC(=O)c1sccc1OCc1ccc(Cl)cc1)c1ccccc1`, the Potency was 16.6 µM (active).

On to `CC1(C)CCC(CN2CCN(c3ccc(C(=O)NS(=O)(=O)c4ccc(NCC5CCOCC5)c([N+](=O)[O-])c4)c(Oc4cnc5[nH]ccc5c4)c3)CC2)=C(c2ccc(Cl)cc2)C1`, for which the Potency was 18.7 µM (active).

As to `O=C(Nc1cccc(Br)c1)c1cccc(S(=O)(=O)N2CCCCCC2)c1`, the Potency was 10.5 µM (active).

For `CNC(=O)c1ccccc1Sc1ccc2c(C=Cc3ccccn3)n[nH]c2c1`, the Potency is 23.5 µM (active).

As to `O=C(Nc1cc(Cl)cc2c1[nH]c1cnccc12)c1cccnc1`, the Potency result is “inactive”.

Take `CC(C)C(=O)Oc1ccc(CO)cc1[C@H](CCN(C(C)C)C(C)C)c1ccccc1`: the Potency result is “inactive”.

For the molecule `CCCCCNC(=O)N1CCC(CN(Cc2ccc(Cl)cc2)Cc2ccc([N+](=O)[O-])s2)C1` (stereo not given), the Potency is 29.6 µM (active).

As for `O=c1cc(CN2CCOCC2)occ1OCCCCCSc1ccnc2cc(C(F)(F)F)ccc12`, the Potency was 18.7 µM (active).

On to `NC1CCC(Nc2nc(Nc3ccc(C(=O)N4CCCCC4)cc3)c3ncn(-c4cccc(F)c4)c3n2)CC1` (stereo not given), for which the Potency result is “inactive”.

On to `CC[C@H]1OC(=O)[C@H](C)[C@@H](O[C@H]2C[C@@](C)(OC)[C@@H](O)[C@H](C)O2)[C@H](C)[C@@H](O[C@@H]2O[C@H](C)C[C@H](N(C)C)[C@@H]2O)[C@](C)(O)C[C@@H](C)CN(C)[C@H](C)[C@@H](O)[C@]1(C)O`, for which the Potency entry is “inactive”.

For the molecule `Cc1ccc(F)c(NC(=O)Nc2ccc(-c3cccc4[nH]nc(N)c34)cc2)c1`, the Potency was 16.6 µM (active).

Take `COc1cc2c(cc1OC)CN(CCc1ccc(NC(=O)c3cc(OC)c(OC)cc3NC(=O)c3cnc4ccccc4c3)cc1)CC2`: the Potency result is “inactive”.

As to `C[C@]12CCC3c4ccc(O)cc4CCC3C1CCC2=O` (stereo not given in full), the Potency is 18.7 µM (active).

As for `N#CC1(c2ccc(NC(=O)c3cccnc3NCc3ccncc3)cc2)CCCC1`, the Potency is 16.6 µM (active).

With `CCOC1OC(=O)C[C@H]1NC(=O)[C@@H]1CCCN1C(=O)[C@@H](NC(=O)c1ccc(N)c(Cl)c1)C(C)(C)C` (stereo not given in full), the Potency entry was “inactive”.

On to `Cc1c(O)cccc1C(=O)N[C@@H](CSc1ccccc1)[C@H](O)CN1C[C@H]2CCCC[C@@H]2C[C@@H]1C(=O)NC(C)(C)C`, for which the Potency was 20.9 µM (active).

In the case of `Cc1cnc(C(=O)O)c[n+]1[O-]`, the Potency result was “inactive”.

With `CC(C)(Cc1ccc2ccccc2c1)NC[C@@H](O)COc1cccc(Cl)c1C#N`, the Potency result is “inactive”.

As for `O=C(NC1CCOCC1)c1ccc(-c2cc(-c3cn[nH]c3-c3ccccn3)ccn2)cc1`, the Potency was 14.8 µM (active).

The next assay is described as follows: Quantitative High-Throughput drug screen in 47 multiple myeloma cell lines against the NCATS MIPE library collection: KMS28PE_JCRB cell viability assay (AID 1918983). As to conditions: KMS28PE multiple myeloma viability, CellTiter-Glo ATP, 48 h; series mostly up to 45.8 µM. In a few lines: as §1
For `CS(=O)(=O)N(Cc1ccco1)CC(O)Cn1c2ccccc2c2ccccc21` (stereo not given), the Potency is 5.9 µM (active).

`O=C(OCC#CCSc1nnc(-c2cccc3ccccc23)o1)c1cc2ccccc2s1`: the Potency entry was “inactive”.

On to `C[C@H](NC(=O)c1sccc1OCc1ccc(Cl)cc1)c1ccccc1`, for which the Potency was 16.6 µM (active).

Take `CC1(C)CCC(CN2CCN(c3ccc(C(=O)NS(=O)(=O)c4ccc(NCC5CCOCC5)c([N+](=O)[O-])c4)c(Oc4cnc5[nH]ccc5c4)c3)CC2)=C(c2ccc(Cl)cc2)C1`: the Potency was 16.6 µM (active).

`O=C(Nc1cccc(Br)c1)c1cccc(S(=O)(=O)N2CCCCCC2)c1`: the Potency is 23.5 µM (active).

With `Nc1ncnc2c1ncn2[C@@H]1O[C@@H](CO)[C@H](O)[C@H]1O`, the Potency entry was “inactive”.

For `CNC(=O)c1ccccc1Sc1ccc2c(C=Cc3ccccn3)n[nH]c2c1`, the Potency was 5.26 µM (active).

For `O=C(Nc1cc(Cl)cc2c1[nH]c1cnccc12)c1cccnc1`, the Potency is 16.6 µM (active).

On to `O=C1NC(=O)C(=Cc2ccc3nccnc3c2)S1`, for which the Potency is 10.2 µM (active).

Regarding `CCCCCNC(=O)N1CCC(CN(Cc2ccc(Cl)cc2)Cc2ccc([N+](=O)[O-])s2)C1` (stereo not given), the Potency was 20.9 µM (active).

With `O=c1cc(CN2CCOCC2)occ1OCCCCCSc1ccnc2cc(C(F)(F)F)ccc12`, the Potency was 2.64 µM (active).

As to `COc1cccc2c1CCCC2CCCN1CCN(C2CCCCC2)CC1` (stereo not given), the Potency is 14.8 µM (active).

Regarding `CC[C@H]1OC(=O)[C@H](C)[C@@H](O[C@H]2C[C@@](C)(OC)[C@@H](O)[C@H](C)O2)[C@H](C)[C@@H](O[C@@H]2O[C@H](C)C[C@H](N(C)C)[C@@H]2O)[C@](C)(O)C[C@@H](C)CN(C)[C@H](C)[C@@H](O)[C@]1(C)O`, the Potency result is “inactive”.

With `Cc1cc(OCCCc2c(C(=O)O)n(Cc3cccnc3)c3c(-c4c(COc5ccc(N6CCN([S+](C)(=O)[O-])CC6)cc5)nn(C)c4C)cccc23)cc(C)c1Cl`, the Potency is 23.5 µM (active).

Turning to `Cc1ccc(F)c(NC(=O)Nc2ccc(-c3cccc4[nH]nc(N)c34)cc2)c1`, the Potency is 26.4 µM (active).

On to `CC(C)C(=O)Nc1ncc(-c2cc(C(F)F)nn2-c2c(Cl)cccc2Cl)s1`, for which the Potency is 20.9 µM (active).

Turning to `CC(C)(C)COc1ccc(-n2cc(C(=O)O)cn2)cc1C#N`, the Potency entry is “inactive”.

Turning to `C[C@]12CCC3c4ccc(O)cc4CCC3C1CCC2=O` (stereo not given in full), the Potency is 11.8 µM (active).

Consider `NS(=O)(=O)c1ccc(NC2=CC(=O)c3ccccc3C2=O)cc1`, for which the Potency result was “inactive”.

On to `Cc1c(O)cccc1C(=O)N[C@@H](CSc1ccccc1)[C@H](O)CN1C[C@H]2CCCC[C@@H]2C[C@@H]1C(=O)NC(C)(C)C`, for which the Potency was 20.9 µM (active).

On to `Cc1cnc(C(=O)O)c[n+]1[O-]`, for which the Potency was 23.5 µM (active).

Consider `O=C(O)[C@H]1O[C@H](Oc2cc3oc(-c4ccccc4)cc(=O)c3c(O)c2O)[C@H](O)[C@@H](O)[C@H]1O`, for which the Potency was 16.6 µM (active).

Consider `CC(C)(Cc1ccc2ccccc2c1)NC[C@@H](O)COc1cccc(Cl)c1C#N`, for which the Potency result was “inactive”.

As for `Cc1c(NC(=O)c2ccc(C(C)(C)C)cc2)cccc1-c1cn(C)c(=O)c(Nc2ccc(C(=O)N3CCOCC3)cc2)n1`, the Potency was 23.5 µM (active).

On to `O=C(NC1CCOCC1)c1ccc(-c2cc(-c3cn[nH]c3-c3ccccn3)ccn2)cc1`, for which the Potency entry was “inactive”.

On to `C=C1C(=O)OC2C=C(C)CCC=C(C)CCC12` (stereo not given), for which the Potency was 23.5 µM (active).
